HP1b binding inh = blocks HP1-beta chromodomain binding to methylated histone tails; P83916; AlphaScreen HP1-beta / biotin-H3K9me3 peptide binding; Potency, µM (doses to about 114 µM), inactives show at the highest dose activity change, negative = inhibition, usual class: inhibitors; AID 540317; 390,000 compounds, 0.56% hits; also: nearly all actives have a fitted effect of over 70% in size
Target sequence (P83916 whole entry, looked up): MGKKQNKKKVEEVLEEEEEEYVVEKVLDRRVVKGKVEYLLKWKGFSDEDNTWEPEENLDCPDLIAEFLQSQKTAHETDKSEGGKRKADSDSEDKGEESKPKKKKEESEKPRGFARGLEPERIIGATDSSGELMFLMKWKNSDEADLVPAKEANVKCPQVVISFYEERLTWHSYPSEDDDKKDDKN
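HP1-beta protein (50 nM final) preincubated 30 min at room temperature with biotinylated H3(1-18)K9me3 peptide (50 nM) in PBS pH 7.4, 0.01% Tween-20, then compound added for 30 min. AlphaScreen streptavidin donor/nickel chelate acceptor beads (10 ug/mL final), 30 min dark, luminescence read.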
L3MBTL1 block = blocks human L3MBTL1. AlphaScreen L3MBTL1–H3K9me1 peptide binding. Potency, µM (highest dose often 57.1 µM), without a hit: top-dose activity, negative = inhibition, most hits filed as inhibitors. 230,000 compounds, 0.66% hits. AID 485360; also: % is scaled to controls: 0 for no effect and ±100 for the full control effect; nearly all actives have a fitted effect of over 60% in size
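AlphaScreen assay: L3MBTL1 (50 nM final) was preincubated 30 min at room temperature with biotinylated H3(1-15)K9me1 peptide (75 nM final), then 30 min with library compounds; streptavidin donor and nickel chelate acceptor beads (10 ug/mL final) added, 30 min dark.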
G9a block = inhibitors of human histone lysine methyltransferase G9a. G9a H3K9 monomethylation, AlphaScreen, 2 h. AID 504332. 350,000 compounds, 8.8% hits. Q96KQ7. Potency, µM (highest dose often 102 µM), without a hit: top-dose activity, negative = inhibition, usual class: inhibitors; also: % is scaled to controls: 0 for no effect and ±100 for the full control effect; nearly all actives have a fitted effect of over 75% in size
Target sequence (Q96KQ7 913-1193 limits assumed): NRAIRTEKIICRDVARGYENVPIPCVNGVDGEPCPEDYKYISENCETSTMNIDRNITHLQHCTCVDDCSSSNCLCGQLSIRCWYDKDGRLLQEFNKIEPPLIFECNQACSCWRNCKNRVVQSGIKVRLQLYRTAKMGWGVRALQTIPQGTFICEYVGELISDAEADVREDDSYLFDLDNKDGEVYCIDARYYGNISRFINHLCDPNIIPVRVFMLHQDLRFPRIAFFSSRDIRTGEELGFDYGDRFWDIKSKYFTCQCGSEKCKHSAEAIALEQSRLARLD
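G9a (20 nM) was preincubated 15 min with compound, then reacted 2 h at room temperature with 500 nM biotin-H3K9 peptide and 20 µM SAM. Monomethyl-H3K9 detected by AlphaScreen using anti-H3K9me1 antibody.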
JMJD2A Tudor = JMJD2A Tudor domain (human) inhibition; Potency, µM (series often up to 114 µM), inactives show at the highest dose activity change, negative = inhibition, most hits filed as inhibitors; 390,000 compounds, 4.4% hits; AlphaScreen JMJD2A-Tudor / H3K4me3 peptide binding; O75164; also: % is scaled to controls: 0 for no effect and ±100 for the full control effect; nearly all actives have a fitted effect of over 50% in size
Sfp inh = inhibitors of Bacillus subtilis Sfp phosphopantetheinyl transferase; Biochemical Sfp PPTase activity, qHTS; Potency, µM, without a hit: largest response in the series, negative = inhibition, usual class: inhibitors; 310,000 compounds, 3.5% hits; AID 1490;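 also: the enzyme is Sfp with the accession as filed and its product quenches rhodamine fluorescence; 0% = enzyme reaction without inhibitor and -100% = no enzyme wells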
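Reaction rates are the 30-min fluorescence difference (ex 525, em 598 nm) in wells containing 15 nM Sfp, 5 uM rhodamine-CoA and 12.5 uM BHQ-2-YbbR at pH 7.6 with 10 mM MgCl2.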
BAZ2B inh = BAZ2B (human) inhibition; Potency, µM (doses to about 114 µM), without a hit: at the highest dose activity change, negative = inhibition, most hits filed as inhibitors; AlphaScreen BAZ2B-H3K14Ac peptide displacement; AID 504333; Q9UIF8; 360,000 compounds, 4.4% hits; also: % is scaled to controls: 0 for no effect and ±100 for the full control effect; nearly all actives have a fitted effect of over 60% in size
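Protein-peptide AlphaScreen: BAZ2B 50 nM, b-H3K14Ac 50 nM, 1x PBS pH 7.4 + 0.01% Tween-20. Preincubation 30 min RT; cpd 30 min RT (top 110 uM); beads 20 min RT, light-protected.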
An asterisk follows results filed as active; [ ] = remark or other dose. Compounds with a hit are over-represented: about 12% of the library has one in this group of screens. Calls follow the shape of the dose curve; as a rule, active = well fitted curve in the direction sought with a large enough effect; inconclusive = small, poorly fitted or top-dose-only effect, or another doubt; inactive = no such curve, though single readings can be large; an effect the other way counts as inactive or inconclusive. Potency is read from the fitted curve at half-maximal effect.

Screening COc1ccccc1C1/C(=C(/O)c2cnn(-c3ccccc3)c2C)C(=O)C(=O)N1CCN(C)C (centres undefined) returned HP1b binding inh 66.2% and JMJD2A Tudor 10.9%.
For COc1cc(/C=N\Nc2nc3ccccc3[nH]2)cc(OC)c1OC the results were HP1b binding inh 14.0%, L3MBTL1 block -11.2%, JMJD2A Tudor -9.4%[57.1 µM], Sfp inh 8.8% and BAZ2B inh inconclusive.
Cc1ccc(NC(=O)CSc2nc3ccc(NC(=O)c4ccco4)cc3s2)c(C)c1 was read as HP1b binding inh 39.1%, G9a block -8.2%[59 µM], JMJD2A Tudor -13.9% and BAZ2B inh -13.4%.
Screening COc1ccc(-c2cn3nc(N4CCCC(C(=O)Nc5cc(C)cc(C)c5)C4)sc3n2)cc1 (centres undefined) returned HP1b binding inh 0.9%, G9a block inconclusive, JMJD2A Tudor -17.8% and BAZ2B inh -0.1%.
`COc1ccc(C(=O)Nc2nc(-c3nnn(-c4cc(OC)ccc4OC)c3C)ns2)cc1` gave HP1b binding inh 28.0%, G9a block -0.8%[59 µM], JMJD2A Tudor -15.6% and BAZ2B inh 1.3%.
`CCC1(c2ccc(Cl)cc2)NC(=S)N(c2ccc(C)cc2)N1` (centres undefined) gave HP1b binding inh 9.3%, L3MBTL1 block 2.9%, G9a block 28.2µM*, JMJD2A Tudor 79.4µM*, Sfp inh inconclusive and BAZ2B inh -35.2%.
`CC1CN(C(=O)C(C)N2CCN(c3cccc(Cl)c3)CC2)CC(C)O1` (centres undefined) gave HP1b binding inh inconclusive, L3MBTL1 block 5.3%, G9a block 34.6%, JMJD2A Tudor 63.1µM*, Sfp inh 5.3% and BAZ2B inh -2.8%.
`Cc1nc2cncnc2n(Cc2ccccc2)c1=O` gave G9a block 8.7%[0.501 µM] and Sfp inh 4.5%.
Screening O=c1ccc2c(o1)/C(=C/C=C(Cl)Cl)CCC2 returned HP1b binding inh 21.9%, L3MBTL1 block -33.8%, G9a block inconclusive, JMJD2A Tudor 6.3%[57.1 µM], Sfp inh 39.8µM* and BAZ2B inh 46.7%.
For CC(NC(=O)Nc1cccc(F)c1)c1ccc2c(c1)OCO2 (centres undefined) the results were HP1b binding inh 44.0%, JMJD2A Tudor -6.9%, Sfp inh 4.1% and BAZ2B inh 3.2%.
`COc1ccc(N2CCN(C(=O)CCC(=O)N3Cc4ccccc4Oc4ncccc43)CC2)cc1` gave HP1b binding inh 5.0%, JMJD2A Tudor -26.9%, Sfp inh -0.2% and BAZ2B inh 39.8µM*.
Screening O=C(Nc1ccc(O)c(-c2nc3ccccc3s2)c1)c1cc(=O)c2ccccc2o1 returned HP1b binding inh 0.7%, L3MBTL1 block -0.5%, G9a block -6.4%[59 µM], JMJD2A Tudor -18.1%, Sfp inh -0.2% and BAZ2B inh -3.2%.
For COc1ccccc1N1CSC2=C(C#N)C(c3ccc(SC)cc3)CC(=O)N2C1 (centres undefined) the results were HP1b binding inh 22.4µM*, L3MBTL1 block 22.4µM*, G9a block 2.24µM*, JMJD2A Tudor 17.8µM*, Sfp inh 3.55µM* and BAZ2B inh 50.1µM*.
O=C(N/N=C/c1ccc(F)cc1)c1cc(-c2ccccn2)nc2ccccc12 was read as HP1b binding inh 43.6%, L3MBTL1 block 1.2%, G9a block -0.6%, JMJD2A Tudor -11.7% and BAZ2B inh 1.4%.
Clc1ccc(OCCN2CCCCC2)cc1Cl was read as HP1b binding inh -56.8%, L3MBTL1 block 0.4%, G9a block inconclusive, JMJD2A Tudor 22.4µM*, Sfp inh -5.8% and BAZ2B inh inconclusive.
`N#CC1=C(N)N(c2ccc(F)cc2)C2=C(C1c1ccc(O)cc1)S(=O)(=O)CC2` (centres undefined) gave HP1b binding inh 39.8µM*, G9a block 3.98µM*, JMJD2A Tudor 31.6µM*, Sfp inh -91.9% and BAZ2B inh 35.5µM*.
`OC(CNCc1ccco1)Cn1c2ccc(Br)cc2c2cc(Br)ccc21` (centres undefined) gave HP1b binding inh 8.4%, G9a block -1.2%[59 µM], JMJD2A Tudor -22.5%, Sfp inh 20µM* and BAZ2B inh -35.3%.
`Cc1ccc(C)c(NC(=O)CCc2c(C)nn(-c3ccc(N4CCCC4)nn3)c2C)c1` gave HP1b binding inh 27.8%, G9a block 8.6%[59 µM], JMJD2A Tudor -14.3% and BAZ2B inh -1.2%.
`CCOC(=O)c1sc(NC(=O)CN2CCN(c3ccc(OC)cc3)CC2)nc1C` gave HP1b binding inh inconclusive, L3MBTL1 block -13.0%, G9a block 39.8µM*, JMJD2A Tudor 56.2µM*, Sfp inh 4.2% and BAZ2B inh 35.5µM*.
For CC1NC(=O)NC1CCCCCC(=O)NCCc1ccccc1 (centres undefined) the results were HP1b binding inh inconclusive, L3MBTL1 block 1.41µM*, G9a block inconclusive, JMJD2A Tudor 3.55µM*, Sfp inh -3.7% and BAZ2B inh 0.891µM*.
Screening CC1=CC(=O)NS(=O)(=O)O1 returned G9a block 4.3%[12.7 µM] and Sfp inh -0.3%.
Screening COCCn1c(C)cc(C(=O)CSc2nc3nc(C)cc(C)n3n2)c1C returned HP1b binding inh 1.1%, L3MBTL1 block -1.0%, G9a block inconclusive, JMJD2A Tudor -24.3%, Sfp inh -5.2% and BAZ2B inh -10.3%.
`CS(=O)(=O)NCCCNc1ccc(Cl)cc1[N+](=O)[O-]` gave HP1b binding inh -12.7%, G9a block inconclusive, JMJD2A Tudor 12.7%, Sfp inh 20.6% and BAZ2B inh inconclusive.
OC/C=C/c1ccc(O)c(O)c1 was read as Sfp inh 0.7%.
For CN(C)NC(=S)NC1(C)CCS(=O)(=O)C1 (centres undefined) the results were HP1b binding inh 11.3%, L3MBTL1 block 3.9%, G9a block -132.4%[59 µM], JMJD2A Tudor -12.8%, Sfp inh 89.1µM* and BAZ2B inh inconclusive.
Fc1ccc(Oc2ccnc(Cl)n2)c(Cl)c1 was read as HP1b binding inh 34.5% and JMJD2A Tudor -7.0%.

Screening results (PubChem BioAssay)
